# Measurements from PubChem BioAssay AID1159580 (chemical genetic matrix, 2015).
# Where “and” joins values, the source holds several entries; their conditions need not be identical. Equal entries are not always repeated. Hit rate of the full screen: of about 5,500 compounds, about 2,000 (36%) were called active. Roughly 18% stayed inconclusive and do not appear here. No stated cut-off is given here; in the data, active means normalized growth mostly below about 0.91 (no sharp cut-off); inconclusive means no clear call, values can overlap the other calls; inactive means mostly above about 0.92. This is one part of the list.
# Experiment: chemical genetic growth profiling, strain panel (AID 1159580);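 further: tested at 20 µM; growth read once vehicle control cultures reached saturation at 30 °C; 1 = growth at the plate median or of vehicle wells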
# Conditions: S. cerevisiae deletion strains, growth OD
structure (smiles),measurement,setting,value
O=C(O)CCCCCCCCCCCCC1C=CCC1 (stereo not drawn),normalized growth,"locus YBR021W, strain FUR4, stronger effect = lower value",0.186 (active)
same,normalized growth,"locus YBR229C, strain ROT2, stronger effect = lower value",1.01 (inactive)
same,normalized growth,"locus YCL029C, strain bik1, stronger effect = lower value",0.939 (inactive)
same,normalized growth,"locus YDL035C, strain GPR1, stronger effect = lower value",0.87 (inactive)
same,normalized growth,"locus YDL074C, strain BRE1, stronger effect = lower value",0.653 (active)
same,normalized growth,"locus YDL101C, strain DUN1, stronger effect = lower value",0.958 (inactive)
same,normalized growth,"locus YDL134C, strain PPH21, stronger effect = lower value",0.93 (inactive)
same,normalized growth,"locus YDL185W, strain tfp1, stronger effect = lower value",1.01 (inactive)
same,normalized growth,"locus YDL192W, strain arf1, stronger effect = lower value",0.82 (active)
same,normalized growth,"locus YDR101C, strain arx1, stronger effect = lower value",0.883 (active)
same,normalized growth,"locus YDR162C, strain NBP2, stronger effect = lower value",0.911 (inactive)
same,normalized growth,"locus YDR318W, strain mcm21, stronger effect = lower value",0.946 (inactive)
same,normalized growth,"locus YDR388W, stronger effect = lower value",0.976 (inactive)
same,normalized growth,"locus YDR502C, strain sam2, stronger effect = lower value",0.917 (active)
same,normalized growth,"locus YEL061C, strain CIN8, stronger effect = lower value",0.971 (inactive)
same,normalized growth,"locus YER110C, stronger effect = lower value",1.01 (inactive)
same,normalized growth,"locus YER155C, strain BEM2, stronger effect = lower value",0.745 (active)
same,normalized growth,"locus YER167W, strain BCK2, stronger effect = lower value",1.01 (inactive)
same,normalized growth,"locus YGL078C, strain dbp3, stronger effect = lower value",0.973 (inactive)
same,normalized growth,"locus YGL086W, strain mad1, stronger effect = lower value",0.853 (active)
same,normalized growth,"locus YGL248W, strain PDE1, stronger effect = lower value",0.865 (active)
same,normalized growth,"locus YGR135W, strain pre9, stronger effect = lower value",0.953 (inactive)
same,normalized growth,"locus YGR252W, strain gcn5, stronger effect = lower value",0.78 (inactive)
same,normalized growth,"locus YHR030C, strain SLT2, stronger effect = lower value",0.311 (active) and 0.959 (inactive)
same,normalized growth,"locus YHR079C, strain IRE1 (second series), stronger effect = lower value",0.98 (inactive)
same,normalized growth,"locus YHR079C, strain IRE1, stronger effect = lower value",0.935 (inactive)
same,normalized growth,"locus YHR094C, strain hxt1, stronger effect = lower value",1 (inactive)
same,normalized growth,"locus YHR129C, strain ARP1, stronger effect = lower value",0.885 (active)
same,normalized growth,"locus YHR200W, strain rpn10, stronger effect = lower value",1 (inactive)
same,normalized growth,"locus YIL066C, strain RNR3, stronger effect = lower value",0.841 (active)
same,normalized growth,"locus YIL073C, strain SPO22, stronger effect = lower value",0.604 (active)
same,normalized growth,"locus YIL125W, strain kgd1, stronger effect = lower value",0.99 (inactive)
same,normalized growth,"locus YIR030C, strain dcg1, stronger effect = lower value",0.998 (inactive)
same,normalized growth,"locus YJL095W, strain BCK1, stronger effect = lower value",0.542 (active) and 0.952 (inactive)
same,normalized growth,"locus YJL134W, strain LCB3, stronger effect = lower value",1.02 (inactive)
same,normalized growth,"locus YJL168C, strain set2, stronger effect = lower value",0.999 (inactive)
same,normalized growth,"locus YJL187C, strain SWE1 (second series), stronger effect = lower value",0.867 (inactive)
same,normalized growth,"locus YJR043C, strain POL32, stronger effect = lower value",0.919 (inactive)
same,normalized growth,"locus YJR066W, strain TOR1, stronger effect = lower value",0.931 (inactive)
same,normalized growth,"locus YJR075W, strain HOC1, stronger effect = lower value",0.967 (inactive)
same,normalized growth,"locus YKL009W, strain mrt4, stronger effect = lower value",0.972 (inactive)
same,normalized growth,"locus YKL068W, stronger effect = lower value",1.01 (inactive)
same,normalized growth,"locus YKL085W, strain MDH1 (second series), stronger effect = lower value",1.01 (inactive)
same,normalized growth,"locus YKL085W, strain MDH1, stronger effect = lower value",1.01 (inactive)
same,normalized growth,"locus YKL190W, strain CNB1, stronger effect = lower value",0.761 (active)
same,normalized growth,"locus YKR001C, strain vps1, stronger effect = lower value",0.337 (active)
same,normalized growth,"locus YLR039C, strain RIC1, stronger effect = lower value",0.422 (active)
same,normalized growth,"locus YLR058C, strain SHM2, stronger effect = lower value",0.902 (inactive)
same,normalized growth,"locus YLR102C, strain apc9, stronger effect = lower value",0.998 (inactive)
same,normalized growth,"locus YLR113W, strain HOG1, stronger effect = lower value",0.995 (inactive)
same,normalized growth,"locus YLR262C, strain YPT6, stronger effect = lower value",0.476 (active)
same,normalized growth,"locus YLR268W, strain sec22, stronger effect = lower value",0.812 (active)
same,normalized growth,"locus YLR330W, strain CHS5, stronger effect = lower value",0.822 (active)
same,normalized growth,"locus YLR342W, strain FKS1 (second series), stronger effect = lower value",0.854 (inactive)
same,normalized growth,"locus YLR371W, strain rom2, stronger effect = lower value",0.992 (inactive)
same,normalized growth,"locus YLR418C, strain cdc73, stronger effect = lower value",0.632 (active)
same,normalized growth,"locus YML016C, strain PPZ1, stronger effect = lower value",1.03 (inactive)
same,normalized growth,"locus YML032C, strain rad52, stronger effect = lower value",0.977 (inactive)
same,normalized growth,"locus YML124C, strain tub3, stronger effect = lower value",0.998 (inactive)
same,normalized growth,"locus YMR078C, strain ctf18, stronger effect = lower value",1.01 (inactive)
same,normalized growth,"locus YMR223W, strain ubp8, stronger effect = lower value",0.871 (active)
same,normalized growth,"locus YMR263W, strain SAP30, stronger effect = lower value",0.915 (inactive)
same,normalized growth,"locus YMR307W, strain GAS1, stronger effect = lower value",1.13 (inactive)
same,normalized growth,"locus YNL067W, strain RPL9B, stronger effect = lower value",0.933 (inactive)
same,normalized growth,"locus YNL153C, strain GIM3, stronger effect = lower value",0.808 (active)
same,normalized growth,"locus YNL183C, strain NPR1, stronger effect = lower value",0.903 (inactive)
same,normalized growth,"locus YNL233W, strain BNI4, stronger effect = lower value",0.652 (active)
same,normalized growth,"locus YNL250W, strain rad50, stronger effect = lower value",1.02 (inactive)
same,normalized growth,"locus YNL271C, strain bni1, stronger effect = lower value",0.976 (inactive)
same,normalized growth,"locus YNL298W, strain CLA4, stronger effect = lower value",0.944 (inactive)
same,normalized growth,"locus YNL307C, strain MCK1, stronger effect = lower value",0.585 (active)
same,normalized growth,"locus YNR052C, strain pop2, stronger effect = lower value",0.988 (inactive)
same,normalized growth,"locus YOL006C, strain TOP1, stronger effect = lower value",0.764 (inactive)
same,normalized growth,"locus YOL012C, strain htz1",0.57 (inactive)
same,normalized growth,"locus YOL147C, strain pex11, stronger effect = lower value",0.871 (active)
same,normalized growth,"locus YOR061W, strain CKA2, stronger effect = lower value",0.987 (inactive)
same,normalized growth,"locus YOR069W, strain VPS5, stronger effect = lower value",0.956 (inactive)
same,normalized growth,"locus YOR136W, strain idh2, stronger effect = lower value",0.976 (inactive)
same,normalized growth,"locus YOR144C, strain elg1, stronger effect = lower value",0.901 (active)
same,normalized growth,"locus YOR184W, strain ser1, stronger effect = lower value",0.726 (active)
same,normalized growth,"locus YOR231W, strain MKK1, stronger effect = lower value",0.954 (inactive)
same,normalized growth,"locus YOR316C, strain cot1, stronger effect = lower value",0.999 (inactive)
same,normalized growth,"locus YPL256C, strain CLN2, stronger effect = lower value",1.04 (inactive)
same,normalized growth,"locus YPR119W, strain clb2, stronger effect = lower value",0.993 (inactive)
same,normalized growth,"locus YPR141C, strain kar3, stronger effect = lower value",1.01 (inactive)
same,normalized growth,"locus YPR163C, strain tif3, stronger effect = lower value",0.921 (inactive)
same,normalized growth,"locus YPR167C, strain met16, stronger effect = lower value",0.989 (inactive)
same,normalized growth,"strain wtn01, stronger effect = lower value",0.908 (inactive)
